Data: PubChem BioAssay AID504834 (National Center for Advancing Translational Sciences (NCATS), 2011)
In all, about 320,000 compounds went through this assay and about 22,000 (6.9%) were called active. About 27% were inconclusive and are not listed. The sample as a whole holds a higher share of actives than the screen did. Values without a mark were called inactive. Calls come from the whole dose curve; as a rule, active = well fitted inhibition curve with a large enough effect; inconclusive = small, poorly fitted or top-dose-only effect, or another doubt; inactive = no such curve, though single readings can be large or run the other way.

test: Primary qHTS for delayed death inhibitors of the malarial parasite plastid, 96 hour incubation; conditions: P. falciparum luciferase reporter growth; series mostly up to 28.7 µM; activity change, negative = inhibition: at the top concentration
Summary of the method: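 Luminescence readout: decreased luciferase signal marks inhibited growth of reporter-expressing P. falciparum in infected red cells (2% hematocrit, 0.05% parasitemia final), exposed to compound two generations (96 h, 37 C, 5% CO2).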
% is set by controls: 0 for no effect and ±100 for the full control effect; potency is the fitted concentration of half-maximal effect.

SMILES | activity change, negative = inhibition | Potency
CC(=O)NCC(=O)NC1CCCc2c1cnn2-c1ccccc1F (stereo unspecified) | -6.37% | 
c1ccc(-c2ccc(OCCN3CCOCC3)cc2)cc1 | -12.9% | 
COc1ccccc1NC(=O)CSc1nnc(Cc2cccn2C)n1-c1ccc(F)cc1 | 29.7% | 
Cc1ccnc(NS(=O)(=O)c2ccc(NC(=O)c3oc4ccc(F)cc4c3C)cc2)n1 | 2.11% | 
CCc1nccn1CCC(=O)N1CCCC(N2CCN(c3ccccc3F)CC2)C1 (stereo unspecified) | 40.6% | 
Cc1ccc(C)c(OCCC(=O)OCC(=O)c2ccc3c(c2)NC(=O)CO3)c1 | 21.2% | 
O=C(NCc1ccco1)C(c1ccncc1)N(C(=O)Cn1nnc2ccccc21)c1ccccc1 (stereo unspecified) | -0.183% | 
COc1nc(Oc2ccc(=O)n(C)n2)nc(N(C)C)n1 |  | 3.7 µM (active)
Cc1cc(C)c(S(=O)(=O)NCC2CCC(C(=O)NCc3ccc4c(c3)OCO4)CC2)c(C)c1 (stereo unspecified) | -66.7% | 
CN(C)S(=O)(=O)c1cccc(NC(=O)COC(=O)/C=C/c2cccs2)c1 | 55.6% | 
Cc1c(OC(C)C(=O)NCC2CCC(C(=O)O)CC2)ccc2c1oc(=O)c1ccccc12 (stereo unspecified) |  | 13.1 µM (active)
COC(=O)C1=C(c2ccc(C(C)=O)cc2)C[C@@H]2CC[C@H]1N2C(=O)NCCNC(C)=O | 36% | 
COc1ccc(-c2[nH]ncc2CN(Cc2nccn2C)C(C)C)cc1F | -16.8% | 
O=C(Nc1cccc(S(=O)(=O)NC2=NCCC2)c1)C1CCCCC1 | -0.475% | 
COc1cc(OC)c(OC)cc1CN1CCN(C(=O)c2cccc3ccccc23)CC1 | -24% | 
O=S(=O)(NCCNS(=O)(=O)c1ccccc1)c1ccccc1 | 50.1% | 
Cc1ccccc1OCC(=O)Nc1nnc(S(=O)(=O)N2CCCC2)s1 | 40.6% | 
Cc1cccc(C)c1NC(=O)N1CC(C)OC(C)C1 (stereo unspecified) | 17.2% | 
CCOC(=O)CNC(=O)c1nn(-c2cccc(OC)c2)c(=O)c2ccccc12 | 60.4% | 
CCOC(=O)c1cc(S(=O)(=O)NCCc2ccc(OC)c(OC)c2)cn1C |  | 13.1 µM (active)
COc1ccc(C(C)=O)cc1COc1ccc(Cl)c(C)c1 | 22.6% | 
Cc1ccc(-c2nn(C(C)(C)C)c3ncnc(N)c23)cc1 |  | 2.33 µM (active)

SMILES | activity change, negative = inhibition | Potency
Cc1ccc(CN(C)Cc2cc(=O)oc3cc(C)c(Cl)cc23)cc1 | 1.06% | 
COc1cccc(COc2ccc(N(C)S(=O)(=O)c3ccccc3)cc2)c1 | -12.1% | 
CC1CCCCC12NC(=O)N(CC(=O)OCC(=O)NCc1ccc(F)cc1)C2=O (stereo unspecified) | 7.88% | 
C=CCn1c(SCc2cc(C(=O)OC)c(C)o2)nnc1-c1ccncc1 | -0.417% [at 5.75 µM] | 
O=C(CCl)Nc1ccc(Sc2ccc(NC(=O)CCl)cc2)cc1 |  | 1.85 µM (active)
C=Cc1ccc(C(=O)N2CCCC(CCC(=O)N3CCN(c4ccccn4)CC3)C2)cc1 (stereo unspecified) | 37.2% | 
CC(/C=C/c1ccco1)=N/NC(=O)C1COc2ccccc2O1 (stereo unspecified) | -5.91% | 
COc1cccc(CN(C)CC2CCCN(CCc3ccc(Cl)cc3)C2)c1OC (stereo unspecified) |  | 2.94 µM (active)
COCCN(C(=O)CSCc1ccc(C)cc1)c1c(N)n(CC(C)C)c(=O)[nH]c1=O | -15.3% | 
O=C(CSc1nccc(=O)[nH]1)Nc1ccc(N2CCOCC2)c(Cl)c1 | -26.5% | 
Cc1nc(C)c(C(=O)N(c2ccc(C)c(C)c2)C(C(=O)NCc2ccco2)c2ccccc2)s1 (stereo unspecified) |  | 10.4 µM (active)
Cc1nc2ccccn2c(=O)c1NC(=O)c1cccs1 | 10.3% | 
O=C(CCNS(=O)(=O)c1ccccc1)NCCCc1ccccc1 | 20.3% | 
CCCn1nnc(NC(=O)COc2ccc(CC)cc2)n1 | 5.36% | 
Cn1nc(-c2ccccc2)c(CO)c1Sc1ccccc1 | 1.86% | 
CCc1noc(C)c1C(=O)N1CCN(S(=O)(=O)c2cccc(C(F)(F)F)c2)CC1 | -2.53% | 
O=C(NNC(=O)c1cnccc1C(F)(F)F)c1ccc(Cl)cc1 | 41.6% | 
COc1cccc(C(=O)NNC(=O)c2cccc(F)c2)c1 |  | 0.37 µM (active)
CCCn1c(C(Cc2ccccc2)NC(=O)COC)nc2ccccc21 (stereo unspecified) | -3.62% | 
Cc1cc(Cl)c2oc(C(=O)N(C)C(C)c3ccccn3)c(C)c2c1 (stereo unspecified) | -22.1% | 
CC1=C(C(=O)OC(C)(C)C)C(c2ccc(Br)cc2)NC(=O)N1CCCC(=O)O (stereo unspecified) | 0.837% | 
O=C(C1CCN(S(=O)(=O)c2ccc(Br)s2)CC1)N1CCN(c2ccccc2)CC1 | 22.1% | 

SMILES | activity change, negative = inhibition | Potency
CCOC(=O)Cn1c(SC)nc2sc3c(c2c1=O)CC(C)(C)OC3 | 0.247% | 
CCOC(=O)c1nnn2c1nc(N1CCN(c3ccccc3)CC1)c1ccccc12 |  | 2.62 µM (active)
O=C1CCCN1CCCNC(=S)Nc1ccc(F)c(Cl)c1 | 4.63% | 
CC1(C)CC(=O)C=C(Nc2ccccc2)C1 | 0% | 
Cc1nc2cccnc2nc1C | 36.2% | 
Cc1ncoc1C(=O)NCCC(c1ccccc1)c1ccccc1 | 12.9% | 
COc1ccccc1/C=C/C(=O)OCC(=O)NC1CCCCCC1 | -6.99% | 
O=C(C1CC1)N1N=C(c2ccc(Br)cc2)CC1(O)C(F)(F)F (stereo unspecified) | -6.38% | 
Cc1cc(C(=O)COC(=O)c2cccs2)c(C)n1-c1c(C)n(C)n(-c2ccccc2)c1=O | 17.1% | 
COc1ccc(CNC(=O)C(C)n2nc(C)c3c(C)n(-c4ccccc4)nc3c2=O)c(OC)c1 (stereo unspecified) |  | 10.4 µM (active)
CCN(Cc1ccccc1)S(=O)(=O)c1cc2c3c(c1)CCN3C(=O)CC2 | -27.2% | 
O=C(NN1C(=O)C2CCCCC2C1=O)c1ccco1 (stereo unspecified) | 83.6% | 
COC(=O)[C@@H]1CCCN1C(=O)c1cc(COc2cccc3cccnc23)on1 | -7.96% | 
COc1ccc(CN(Cc2ccc(OC)cc2)C(=O)c2cccs2)cc1 | -6.73% | 
CCN1CCN(C(=O)Cn2nc(C)n3c(cc4c(OC)cccc43)c2=O)CC1 | -29.1% | 
CC(C)Nc1ccc(-n2nc3ccccc3[n+]2[O-])cc1 | -11.5% | 
Cc1cccc(OP(=O)(Nc2c(C)n(C)n(-c3ccccc3)c2=O)Oc2cccc(C)c2)c1 | 16% | 
CCc1ccc(-c2nn(-c3ccccc3)cc2CSC(=N)N)cc1 | 33.9% | 
COc1cc(-c2cc(C(=O)OCC(=O)Nc3ccc4c(c3)OCO4)c3ccccc3n2)cc(OC)c1OC | 9.38% | 
Cc1c([N+](=O)[O-])c(N)nn1C | 70.1% | 
COc1cccc(CN2CCCC(C(=O)c3ccccc3SC)C2)c1O (stereo unspecified) |  | 1.65 µM (active)
CCOc1ccc(NC(=O)CN(C)C(=O)Cn2c(=O)cnc3ccccc32)cc1OCC | 36.6% | 

SMILES | activity change, negative = inhibition | Potency
COc1ccc(-n2c(=S)[nH]c3sc4c(c3c2=O)CCc2ccccc2-4)cc1 | -104% | 
Fc1ccc(CNc2nc3ccccc3n3nnnc23)cc1 |  | 14.7 µM (active)
Cc1ccc(NC(=O)NC(=O)c2ccccc2)cc1F | 9.94% | 
c1ccc(-c2cc(-c3nnc4sc(-c5ccccn5)nn34)[nH]n2)cc1 | -6.88% | 
CCOC(=O)N1CCC(C(N)=O)CC1 | -38.4% | 
Nc1nonc1-n1nnc(C(=O)N/N=C/c2ccc(Cl)cc2)c1-c1ccc2c(c1)OCO2 |  | 0.0657 µM (active)
COC(=O)c1ccc(CN2C(=O)NC(c3ccccc3)(c3ccccc3)C2=O)o1 | -23.7% | 
Cc1ccccc1Nc1c([N+](=O)[O-])ccc2nonc12 | 37.9% | 
CCn1c(=O)c(=O)n(CC)c2cc(S(=O)(=O)N3CCc4ccccc43)ccc21 |  | 13.1 µM (active)
COc1ccc(CCNc2nc(-c3cccc(NC(C)=O)c3)cs2)cc1OC | 4.61% | 
COc1ccc(S(=O)(=O)N2CCC(C(=O)N3CCc4ccccc4C3)CC2)cc1OC |  | 8.28 µM (active)
N#Cc1nc(Cc2cccc3ccccc23)oc1NCc1ccc2c(c1)OCO2 |  | 14.7 µM (active)
CN(CC(=O)Nc1c(Cl)cccc1Cl)C(=O)c1ccncc1 | 41.8% | 
O=C(c1ccc(Cl)cc1)N1N=C(c2ccccn2)CC1(O)C(F)(F)F (stereo unspecified) |  | 6.57 µM (active)
COc1ccc(CCN(C(=O)COc2ccccc2)c2nc(-c3ccccc3)cs2)cc1OC |  | 11.7 µM (active)
CC(C)(C)c1cc(C(=O)N/N=C/c2ccc([N+](=O)[O-])s2)n[nH]1 |  | 1.65 µM (active)
CN(C)c1nc(Nc2ccc(Cl)c(Cl)c2)nc(N(C)C)n1 | -16.4% | 
CCc1c(C)nc(SCC(=O)NC2CCCC2)[nH]c1=O | 0% | 
O=C(NCCc1ccccc1)Oc1ccc(Cl)cc1 | 83.8% | 
CN(CCOc1ccc(Br)cc1)CC(=O)Nc1cccc(S(=O)(=O)NC2=NCCC2)c1 | -7.64% | 
CC(=O)N1N=C(c2ccccc2)OC1c1cccnc1 (stereo unspecified) | 22.8% | 
O=C(NCCCN1CCOCC1)c1ccc([N+](=O)[O-])cc1[N+](=O)[O-] | 18.7% | 

SMILES | activity change, negative = inhibition | Potency
Cc1cc(C)c(C2C3=C(Nc4c2c(C)nn4-c2ccccn2)c2ccccc2C3=O)c(C)c1 (stereo unspecified) |  | 6.57 µM (active)
O=C(NNC(=O)C(O)c1ccccc1)NC1CCCCC1 (stereo unspecified) | 56.9% | 
O=C(c1cccc(C(=O)N2CCN(c3ccc(F)cc3)CC2)c1)N1CCN(c2ccc(F)cc2)CC1 |  | 9.28 µM (active)
O=S(=O)(NCC1CC1)c1ccc(F)c(Cl)c1 | 10.6% | 
CCCc1cc(=O)[nH]c2nnc(SCC(=O)Nc3nnc(SCC)s3)n12 | 14.6% | 
COC(=O)c1cn(C)c2ccc(S(=O)(=O)N3CC(C)CC(C)C3)cc2c1=O (stereo unspecified) |  | 3.7 µM (active)
COc1ccc(C2(C)NC(=O)N(CC(=O)c3ccc4c(c3)OCO4)C2=O)cc1 (stereo unspecified) | 67.1% | 
O=C(c1cnc(Cl)c(Cl)c1)N1CCN(S(=O)(=O)c2ccc(F)cc2)CC1 | 10% | 
Cc1cccc(OCC(=O)Nc2ccccc2F)c1 | 24.5% | 
Cc1cc(C)nc(SCC(=O)c2ccc(Cl)cc2)n1 | -20.9% | 
Nc1c(Cl)cc(S(N)(=O)=O)cc1S(N)(=O)=O | 38.3% | 
CC(C)(C)N(Cc1ccccc1)C(=O)c1ccncc1 | -25.4% | 
CCn1c(SCC(=O)Nc2ccc(C)cc2)nc2nc3c(cc2c1=O)CCCC3 |  | 14.7 µM (active)
CCNC(=O)CC1C(=O)N(c2ccc(OC)cc2)C(=O)N1CCOC (stereo unspecified) | 94.5% | 
CCOC(=O)c1nnn2c3ccccc3c(=O)n(C)c12 | 0% | 
Cc1cc2nc3n(c2cc1C)CC1CC(C(=O)NCCC(C)C)N(C)C31 (stereo unspecified) | -1.98% | 
COc1ccccc1Oc1nc(-c2cccnc2)nc2ccccc12 | -24.1% | 
CCOC(=O)c1c(C)[nH]c(C(=O)OCC(=O)c2ccc(OC)cc2OC)c1C | 116% | 
